Bioassay records from PubChem BioAssay.
DRD3 agonist: qHTS of D3 Dopamine Receptor Agonist: qHTS | hit rate 0.58% among 410,000 | max activation, % | AID 652048, 2013 | D3R DiscoveRx beta-arrestin cells, luminescence, 90 min; in the data active means max activation above about 30%
Target sequence (P35462 whole entry, looked up): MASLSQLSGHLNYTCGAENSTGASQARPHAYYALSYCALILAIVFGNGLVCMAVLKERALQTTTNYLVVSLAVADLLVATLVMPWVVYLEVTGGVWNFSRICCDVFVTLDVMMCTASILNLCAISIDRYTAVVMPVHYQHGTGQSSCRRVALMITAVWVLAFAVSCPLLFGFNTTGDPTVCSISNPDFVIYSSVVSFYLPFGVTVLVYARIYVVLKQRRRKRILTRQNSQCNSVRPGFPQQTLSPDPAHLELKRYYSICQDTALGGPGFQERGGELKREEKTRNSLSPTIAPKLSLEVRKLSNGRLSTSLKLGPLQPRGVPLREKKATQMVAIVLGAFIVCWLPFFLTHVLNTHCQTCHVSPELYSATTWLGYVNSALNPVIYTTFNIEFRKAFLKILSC
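Agonist mode: compounds and dopamine controls were applied to plated cells for 90 min at 37 degrees C after an overnight attachment at 1500 cells/well. Luminescent read-out followed 30 - 60 minutes at room temperature with DiscoveRx detection reagent.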
ATXN2 expr inh: Primary qHTS for Inhibitors of ATXN expression | Potency, µM (doses to about 57 µM), hits mostly inhibitors | HEK-293 ATXN2-luciferase reporter, luminescence, 24 h | hit rate 0.72% among 360,000 | AID 1745845, 2022; further: nearly all actives have a fitted effect of over 55% in size
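qHTS (up to 57 uM final) was run with 24 h compound exposure of reporter cells at 37 °C. Each well was multiplexed: SteadyGlo luminescence measured ATXN2-luciferase expression after a fluorogenic Gly-Phe-AFC viability readout (25 uM final).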
DRD3 antagonist: qHTS of D3 Dopamine Receptor Antagonist: qHTS | AID 652054, 2013 | D3R cells, DiscoveRx beta-arrestin luminescence, antagonist mode; hits give low values | D(3) dopamine receptor (Homo sapiens), P35462 | max response, negative = inhibition, % | hit rate 2.5% among 360,000; in the data active means max response below about -50%; inconclusive means no clear call, values can overlap the other calls
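Cells plated overnight at 1500 cells/well, then exposed to library compounds with dopamine controls for 90 minutes at 37 degrees C. DiscoveRx reagent added for 30–60 minutes at room temperature; luminescence read, quantitative HTS format.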
HepG2 tox: qHTS for Inhibitors of TGF-b: Cytotox Counterscreen | HepG2 CAGA-GFP viability, ATP luminescence, 18 h | Potency, µM (series often up to 46.1 µM), most hits filed as cytotoxic | hit rate 0.76% among 410,000
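HepG2 CAGA-GFP cells (1000/well, DMEM with 1% FBS) received compound, then TGF-beta at 500 pg/mL final, and were incubated 18 hours at 37 degrees C. Viability was read by CellTiter-Glo luminescence. Media-only wells were set as complete cell-killing and DMSO as no toxicity.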
TGFb SMAD3 inh: qHTS for Inhibitors of TGF-b; hit rate 1.2% among 410,000; HepG2 CAGA-GFP TGF-b/SMAD3 reporter, GFP fluorescence, 18 h; TGF-beta stimulated, 500 pg/mL final; AID 588855, 2011; Potency, µM (titrated, usually from 46.1 µM), usual class: inhibitors; further: nearly all actives have a fitted effect of over 65% in size
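Using HEPG2 CAGA-GFP reporter cells at 1000 cells/well, we pinned test compounds, stimulated with recombinant TGF-beta (500 pg/mL final) and measured total well GFP after 18 h.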
ATXN viability: Viability Counterscreen for Primary qHTS for Inhibitors of ATXN expression | Potency, µM (series often up to 56.7 µM), usual class: cytotoxic | S2 cells (HEK-293 line with an ATXN2-luciferase reporter) viability, CellTiter-Fluor protease fluorescence, 24 h | hit rate 0.49% among 400,000 | AID 651635, 2014; further: nearly all actives have a fitted effect of over 40% in size
Of the large screens only hits and unclear results are named; the others gave an inactive call. A selection: hits, their analogues and other compounds. The true share with any hit is near 4.7%. Unless noted, the call rests on the fitted dose curve; in most records, active means well fitted curve in the direction sought with a large enough effect; inconclusive means small, poorly fitted or top-dose-only effect, or another doubt; inactive means no such curve, though single readings can be large; an effect the other way counts as inactive or inconclusive.

COc1cc(C2c3cc(O)c(OC)cc3CC(C(=O)O)C2CO)ccc1O (configuration not stated)	DRD3 agonist 71
C[C@H](CO)N1C[C@H](C)[C@@H](CN(C)S(C)(=O)=O)Oc2ccc(NC(=O)C3CC3)cc2C1=O	none
Clc1ccc(-c2ccc(CNCc3ccccn3)o2)cc1	DRD3 antagonist -69 (no result: ATXN2 expr inh)
Cc1cc(-n2c(SCC(=O)NCCC3=CCCCC3)nc3n[nH]c(C)c3c2=N)ccc1Cl	TGFb SMAD3 inh inconclusive, ATXN viability inconclusive (no result: ATXN2 expr inh)
CCCSc1ncc(Cl)c(C(=O)Nc2c(C(=O)Nc3ccc(OC)cc3)oc3ccccc23)n1	none (no result: ATXN2 expr inh, DRD3 antagonist, TGFb SMAD3 inh, ATXN viability)
CCOC(=O)c1c(-c2ccc(OC)cc2)csc1/N=C/C1C(=O)CCCC1=O	HepG2 tox 15.8µM
Cc1csc(C)[n+]1CCC1CCCCC1	none (no result: DRD3 agonist, ATXN2 expr inh, DRD3 antagonist, ATXN viability)
O=S(=O)(NCC(c1cccs1)S(=O)(=O)c1ccccc1)c1ccc(F)cc1 (configuration not stated)	TGFb SMAD3 inh 4µM (no result: ATXN2 expr inh, DRD3 antagonist, ATXN viability)
CCOc1ccc(CNS(=O)(=O)c2ccc3[nH]c4c(c3c2)CCCC4)cc1OC	TGFb SMAD3 inh inconclusive, ATXN viability inconclusive (no result: DRD3 antagonist)
C[C@H]1CCC[C@]2(O[C@H](CCO)C[C@H](O)[C@H]2O)O1	DRD3 agonist 37
Cc1cc(-c2ccc(N=Nc3ccc4c(S(=O)(=O)O)cc(S(=O)(=O)O)c(N)c4c3O)c(C)c2)ccc1N=Nc1ccc2c(S(=O)(=O)O)cc(S(=O)(=O)O)c(N)c2c1O	ATXN viability 13µM (no result: ATXN2 expr inh, DRD3 antagonist, HepG2 tox, TGFb SMAD3 inh)
Cc1ccc(OCCCCCN2CCOCC2)c(Cl)c1	DRD3 antagonist inconclusive
NC(=O)NC1N=C([O][Al])NC1=O (configuration not stated)	none (no result: DRD3 agonist, DRD3 antagonist, HepG2 tox, TGFb SMAD3 inh)
O=C(Nc1nnc(-c2ccc3c(c2)OCCO3)o1)c1ccc(Cc2ccccc2)cc1	ATXN2 expr inh inconclusive, TGFb SMAD3 inh inconclusive, ATXN viability 25µM
Cc1ccc(NS(=O)(=O)c2cc(NC(=O)C(C)Oc3ccccc3)ccc2C)c(C)c1 (configuration not stated)	TGFb SMAD3 inh inconclusive, ATXN viability inconclusive
CC(C)(C)OC(=O)C[C@@H]1C/C=C\C[C@@H](CC(=O)NCCO)C(=O)NC[C@@H](c2ccccc2)OC1=O	DRD3 antagonist -63.2
CCCN(CCC)CC(O)Cn1cc(/C=C/C(=O)c2ccc(OCC)cc2)c2ccccc21 (configuration not stated)	ATXN2 expr inh inconclusive, HepG2 tox 13µM, TGFb SMAD3 inh inconclusive (no result: DRD3 antagonist, ATXN viability)
N/C(=N\S(=O)(=O)c1cc(C(F)(F)F)cc(C(F)(F)F)c1)c1ccc(Cl)cc1	ATXN2 expr inh inconclusive, TGFb SMAD3 inh 10µM, ATXN viability inconclusive
COc1ccccc1C(c1c(N)n(C)c(=O)n(C)c1=O)C(C)[N+](=O)[O-] (configuration not stated)	none
CCCOC(=O)c1ccc(Oc2c(-c3ccc(OCC)cc3O)n[nH]c2C)cc1	ATXN2 expr inh inconclusive, HepG2 tox 11µM, TGFb SMAD3 inh 11µM (no result: ATXN viability)
CCc1ccc(OCC(O)CN2CCCC2)cc1 (configuration not stated)	none
CC(C)C1NC(C(=O)O)Cc2c1[nH]c1ccccc21 (configuration not stated)	none
O=C(O)CCC1CCC(c2cc(F)ccc2F)(S(=O)(=O)c2ccc(Cl)cc2)CC1 (configuration not stated)	none (no result: DRD3 agonist, DRD3 antagonist, HepG2 tox, TGFb SMAD3 inh, ATXN viability)
CCOc1ccc(Br)cc1C1=NN(C(C)=O)C(c2ccc([N+](=O)[O-])s2)O1 (configuration not stated)	DRD3 antagonist inconclusive, TGFb SMAD3 inh 13µM
COC(=O)[C@H](C)N(Cc1ccc(Cl)c(Cl)c1)S(=O)(=O)CCN1CCCC1	DRD3 antagonist -68
CCOC(=O)C(C)NC(=O)c1c2c(nc3ccccc13)C(=O)N(C1CCCCC1)C2 (configuration not stated)	TGFb SMAD3 inh inconclusive (no result: ATXN2 expr inh, DRD3 antagonist, ATXN viability)
CCn1cnc2c1c(=O)n(Cc1cccc(Br)c1)c(=O)n2Cc1ccccc1	DRD3 agonist 35
CCn1c(=O)cc(SCC(=O)N2CCC(C)CC2)c2ccccc21	none
CCOC(=O)Cn1c(=O)n(CC2CCCO2)c2nc(-c3c(F)cccc3Cl)nc(C(N)=O)c21 (configuration not stated)	none (no result: DRD3 antagonist)
O=C1CN(C(=S)Nc2ccccc2Cl)CCN1	DRD3 agonist 45.0
O=C(Cn1c(=O)n(Cc2ccco2)c(=O)c2sc3ccccc3c21)Nc1ccccc1C(F)(F)F	ATXN viability inconclusive (no result: DRD3 antagonist)
O=C(CN1CCN(Cc2ccccc2Cl)CC1)N=Nc1c(O)[nH]c2ccccc12	ATXN viability inconclusive
COc1ccc2sc(-c3ccc(N(C)C)cc3)c(C#Cc3cncn3C)c2c1	DRD3 agonist 83, ATXN2 expr inh inconclusive, HepG2 tox 8.9µM, TGFb SMAD3 inh inconclusive (no result: ATXN viability)
CCN1C(=O)S/C(=C/c2ccc(Sc3nc4ccccc4[nH]3)o2)C1=O	ATXN2 expr inh inconclusive, TGFb SMAD3 inh 12.6µM, ATXN viability inconclusive
CCn1cc(C(=O)NCc2ccncc2)c(=O)c2cc(F)c(N3CCN(C(=O)c4ccco4)CC3)cc21	none
O=C(NN=C1CCCC1)C1COc2ccccc2O1 (configuration not stated)	DRD3 agonist 43.1
Cc1ccc(C(=O)Nc2nnc(-c3ccncc3)o2)cc1	ATXN viability inconclusive
COC(=O)[C@H](C(C)C)N(Cc1ccccc1)S(=O)(=O)CCN1CCN(c2ccccc2)CC1	DRD3 antagonist inconclusive, TGFb SMAD3 inh inconclusive
C[C@@H]1[C@H](O)[C@@H](C)/C=C/C=C\C=C\C=C\C=C\C=C\C=C\[C@H](O[C@@H]2O[C@H](C)[C@@H](O)[C@H](N)[C@@H]2O)C[C@@H]2O[C@](O)(C[C@@H](O)C[C@@H](O)[C@H](O)CC[C@@H](O)C[C@@H](O)CC(=O)O[C@H]1C)C[C@H](O)[C@H]2C(=O)O (stereo in doubt)	none (no result: ATXN2 expr inh, DRD3 antagonist, HepG2 tox, TGFb SMAD3 inh, ATXN viability)
COc1ccc(OCCCC(=O)Nc2cccnc2)cc1	DRD3 antagonist -90.1
CC(=O)c1ccc(NS(=O)(=O)c2ccc(CC(C)C)cc2)cc1	DRD3 antagonist inconclusive, TGFb SMAD3 inh 16µM
Cc1ccccc1Nc1ncnc2c1c(-c1ccccc1)cn2-c1ccc(F)cc1	none (no result: ATXN2 expr inh, DRD3 antagonist, ATXN viability)
COc1ccc(NC(=O)c2ccc(NCCCN3CCOCC3)c([N+](=O)[O-])c2)cc1	DRD3 antagonist inconclusive, ATXN viability inconclusive
Cc1ccc(NC(=O)CCc2c(C)nc3nc(C)nn3c2C)c(Cl)c1	none (no result: DRD3 antagonist)
Cc1ccc(SC2=NS(=O)(=O)c3ccccc32)c(C)c1	none (no result: DRD3 agonist, ATXN2 expr inh, DRD3 antagonist, ATXN viability)
CC(C)c1ccccc1NC(=O)C(Cc1c[nH]c2ccccc12)NC(=O)OC(C)(C)C (configuration not stated)	TGFb SMAD3 inh inconclusive (no result: DRD3 antagonist)
O=C(/C=C/c1cccc([N+](=O)[O-])c1)NCCSCc1ccc(Cl)cc1Cl	ATXN2 expr inh inconclusive, TGFb SMAD3 inh 13µM
O=C(CN1CCCc2ccccc21)N1CCc2ccccc21	none
COc1ccccc1N=C1NC(=O)/C(=C/c2ccc(N(C)C)cc2)S1	DRD3 antagonist -95 (no result: ATXN2 expr inh)
FC(F)(F)c1cc(-c2cccs2)nc(N2CCOCC2)n1	DRD3 antagonist -58, TGFb SMAD3 inh inconclusive
Cc1cc(N=Nc2ccccc2C(=O)O)c(C)c(C)c1O	DRD3 antagonist inconclusive, ATXN viability 12.6µM
